Measurements from PubChem BioAssay.
Several values for one entry are separate records, joined by “and”; a condition that tells them apart may be missing. Equal entries are not always repeated. For some of these results: Results with a measured potency or affinity are listed apart. More than one record can exist for a structure, and the calls need not agree. Activity calls are given as the source filed them. Unless noted, how the calls were made is not given here.

Experiments:
[1] = antimalarial activity against Dd2 strain (AID 2302;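 active means growth inhibition above 50% at the single 2 µM test dose, taken to imply half-maximal potency below 2 µM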;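 further: 0% = DMSO untreated growth and 100% = chloroquine plus artemisinin killed control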); settings: P. falciparum Dd2 in RBCs, LDH growth readout, 72 h; at 2 µM; stronger effect = higher value
[2] = human hepatoma cell viability loss – ATP luminescence, cytotoxicity control for P. falciparum antimalarial project, primary screen (AID 2303;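 active means inhibition above 50%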;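 further: 0% = DMSO wells and 100% = digitonin-killed cells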); settings: HepG2 viability, 24-48 h, at 10 µM, stronger effect = higher value
[3] = biological target: L-lactate dehydrogenase (Plasmodium falciparum (isolate CDC / Honduras)) (UniProt Q27743); assay: PfLDH activity inhibition – cell lysate, 3D7 strain, counter-screen for P. falciparum growth inhibition project (AID 2304);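 further: 0% = vehicle and 100% = reference inhibitor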; settings: P. falciparum 3D7 crude extract, LDH APAD/NBT absorbance; at 2 µM; stronger effect = higher value
Chain of L-lactate dehydrogenase (Plasmodium falciparum (isolate CDC / Honduras)) (Q27743 whole entry, looked up): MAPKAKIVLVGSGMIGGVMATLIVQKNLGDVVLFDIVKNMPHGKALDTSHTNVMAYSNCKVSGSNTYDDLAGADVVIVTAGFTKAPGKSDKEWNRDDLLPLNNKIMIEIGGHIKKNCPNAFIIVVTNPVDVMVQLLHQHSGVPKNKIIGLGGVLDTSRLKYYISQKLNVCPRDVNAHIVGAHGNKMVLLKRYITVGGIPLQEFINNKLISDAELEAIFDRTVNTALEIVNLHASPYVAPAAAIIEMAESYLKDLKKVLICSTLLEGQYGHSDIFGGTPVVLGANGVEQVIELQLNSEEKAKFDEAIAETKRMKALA

[4] = inhibition of 3D7 malaria parasite growth – strain 3D7 (AID 2306);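 further: 0% = DMSO wells and 100% = chloroquine plus artemisinin control wells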; settings: P. falciparum 3D7 erythrocytic growth, LDH absorbance, 72 h; at 2 µM; stronger effect = higher value
[5] = biological target: Calcium-dependent protein kinase 1 (Plasmodium falciparum (isolate 3D7)) (UniProt P62344); assay: PfCDPK1 kinase inhibitors, biochemical, TCAMS library (AID 1159585; cut-off not given, nearly all actives have IC50 up to about 0.98 µM;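 further: inhibitors leave more ATP so luminescence rises with inhibition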); settings: recombinant PfCDPK1, Kinase-Glo ATP depletion luminescence
Chain of Calcium-dependent protein kinase 1 (Plasmodium falciparum (isolate 3D7)) (P62344 whole entry, looked up): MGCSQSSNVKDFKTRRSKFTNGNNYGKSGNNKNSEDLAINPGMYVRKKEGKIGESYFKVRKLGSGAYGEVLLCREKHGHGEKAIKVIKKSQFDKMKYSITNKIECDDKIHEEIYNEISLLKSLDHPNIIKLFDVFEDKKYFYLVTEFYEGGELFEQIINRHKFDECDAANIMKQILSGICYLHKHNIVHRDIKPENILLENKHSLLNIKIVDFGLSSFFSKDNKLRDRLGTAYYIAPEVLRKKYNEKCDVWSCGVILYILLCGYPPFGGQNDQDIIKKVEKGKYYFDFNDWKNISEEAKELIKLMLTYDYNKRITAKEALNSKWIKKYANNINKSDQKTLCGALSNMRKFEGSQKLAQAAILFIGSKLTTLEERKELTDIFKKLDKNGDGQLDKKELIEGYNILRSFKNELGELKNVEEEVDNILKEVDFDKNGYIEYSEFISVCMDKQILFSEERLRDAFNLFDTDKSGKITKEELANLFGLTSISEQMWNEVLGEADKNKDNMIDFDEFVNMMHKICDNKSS

[6] = biological target: Plasmodium falciparum protein kinase 6 (PK6, PF3D7_1337100) (UniProt Q8IDW1); assay: PfPK6 kinase inhibitors, biochemical, TCAMS library (AID 1159586); settings: recombinant PfPK6, Kinase-Glo ATP depletion luminescence
Chain of Plasmodium falciparum protein kinase 6 (PK6, PF3D7_1337100) (Q8IDW1 1-305): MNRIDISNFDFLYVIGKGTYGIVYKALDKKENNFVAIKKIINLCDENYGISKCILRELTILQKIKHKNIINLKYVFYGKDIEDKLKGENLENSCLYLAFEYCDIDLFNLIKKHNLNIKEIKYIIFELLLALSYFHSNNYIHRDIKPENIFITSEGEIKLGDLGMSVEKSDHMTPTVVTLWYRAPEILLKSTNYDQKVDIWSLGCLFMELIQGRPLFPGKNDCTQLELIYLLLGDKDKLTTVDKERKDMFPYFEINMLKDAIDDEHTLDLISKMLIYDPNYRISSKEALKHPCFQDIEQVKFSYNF

[7] = biological target: Protein kinase 7 (PK7), Plasmodium falciparum 3D7 (PF3D7_0213400) (UniProt Q7YTF7); assay: inhibition of Plasmodium PK7 catalytic activity – biochemical, TCAMS antimalarial set, Kinase-Glo luminescence (AID 1159587); settings: recombinant PfPK7, Kinase-Glo ATP depletion luminescence
Chain of Protein kinase 7 (PK7), Plasmodium falciparum 3D7 (PF3D7_0213400) (Q7YTF7 1-343): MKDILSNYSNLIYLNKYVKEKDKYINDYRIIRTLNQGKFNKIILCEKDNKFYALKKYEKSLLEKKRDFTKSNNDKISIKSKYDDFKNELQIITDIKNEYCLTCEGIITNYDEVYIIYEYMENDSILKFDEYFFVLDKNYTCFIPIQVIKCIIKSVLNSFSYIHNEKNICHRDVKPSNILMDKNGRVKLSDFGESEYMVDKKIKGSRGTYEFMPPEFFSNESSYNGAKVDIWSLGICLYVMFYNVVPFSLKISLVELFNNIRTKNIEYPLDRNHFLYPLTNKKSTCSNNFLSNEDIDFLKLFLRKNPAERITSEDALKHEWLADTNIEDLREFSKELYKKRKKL

[8] = biological target: Calcium-dependent protein kinase 4 (Plasmodium falciparum (isolate 3D7)) (UniProt Q8IBS5); assay: PfCDPK4 kinase inhibitors, biochemical, TCAMS library (AID 1159588; cut-off not given, nearly all actives have IC50 up to about 0.91 µM); settings: recombinant PfCDPK4, Kinase-Glo ATP depletion luminescence
Chain of Calcium-dependent protein kinase 4 (Plasmodium falciparum (isolate 3D7)) (Q8IBS5 whole entry, looked up): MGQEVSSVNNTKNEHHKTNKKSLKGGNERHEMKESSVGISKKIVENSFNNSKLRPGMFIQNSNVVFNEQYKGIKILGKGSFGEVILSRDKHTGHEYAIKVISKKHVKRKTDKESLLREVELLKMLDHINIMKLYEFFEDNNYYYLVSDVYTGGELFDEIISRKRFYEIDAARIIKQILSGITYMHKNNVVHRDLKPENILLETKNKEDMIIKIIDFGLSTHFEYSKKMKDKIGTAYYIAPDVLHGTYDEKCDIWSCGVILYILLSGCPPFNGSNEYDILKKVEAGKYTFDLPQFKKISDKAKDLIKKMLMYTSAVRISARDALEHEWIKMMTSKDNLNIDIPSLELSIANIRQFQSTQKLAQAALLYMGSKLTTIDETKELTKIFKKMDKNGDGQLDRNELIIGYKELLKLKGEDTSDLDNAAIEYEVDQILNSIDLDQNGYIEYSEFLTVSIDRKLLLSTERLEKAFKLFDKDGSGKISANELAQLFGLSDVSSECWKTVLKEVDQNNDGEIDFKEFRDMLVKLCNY

Row | SMILES | growth inhibition [1] | inhibition [2] | inhibition [3] | growth inhibition [4] | outcome [5] | outcome [6] | outcome [7] | outcome [8]
1 | CCCc1cc(O)c2c3c(c(=O)oc2c1)CN(C)CC3 | 50% (active) | 12% (inactive) | 0% (inactive) | 98% (active) | inactive | inactive | inactive | inactive
2 | Oc1cccc(C2CCCN(Cc3cccc4cc[nH]c34)C2)c1 (centres undefined) | 82% (active) | 16% (inactive) | -2% (inactive) | 101% (active) | inactive | inactive | inactive | inactive
3 | CC[C@H]1CN2CC[C@@H]1C[C@H]2[C@H](O)c1cc(-c2ccc(Cl)c(Cl)c2)nc2ccc(O)cc12 | 99% (active) | -8% (inactive) | -1% (inactive) | 98% (active) | inactive | inactive | inactive | inactive
4 | CN1CC=C(c2c[nH]c3ccc(OC(=O)c4ccccc4)cc23)C1 | 97% (active) | 12% (inactive) | 1% (inactive) | 96% (active) | inactive | inactive | inactive | inactive
5 | CC[C@H]1CN2CC[C@H]1C[C@H]2[C@H](O)c1ccnc2ccc(C#N)cc12 | 55% (active) | 0% (inactive) | 5% (inactive) | 100% (active) | inactive | inactive | inactive | inactive
6 | CCCCCC(C)C(C)c1cc(O)c2c(c1)OC(C)(C)c1cnccc1-2 (centres undefined) | 74% (active) | 7% (inactive) | -3% (inactive) | 94% (active) | inactive | inactive | inactive | inactive
7 | C=C[C@H]1CN2CC[C@@H]1C[C@H]2[C@H](O)c1cc(-c2ccc(F)cc2)nc2ccc(OC)cc12 | 98% (active) | 5% (inactive) | -1% (inactive) | 99% (active) | inactive | inactive | inactive | inactive
8 | CC(C)C[C@H](Nc1ccc(C#N)c2ccccc12)C(=O)N[C@@H]1CCCc2ccccc21 | 100% (active) | 38% (inactive) | 10% (inactive) | 99% (active) | inactive | inactive | inactive | inactive
9 | CC(=O)N(Cc1ccccc1-c1cccc(CNCCc2ccccc2)c1)C1CCN(Cc2ccccc2)CC1 | 30% (inactive) | 19% (inactive) | 0% (inactive) | 89% (active) | inactive | inactive | inactive | inactive
10 | COc1cccc(O)c1CNCC(O)c1cccc(C(F)(F)F)c1 (centres undefined) | 96% (active) | 31% (inactive) | 4% (inactive) | 98% (active) | inactive | inactive | inactive | inactive
11 | COc1cc2c(c(OC)c1OC)C[C@H]1c3c(cc4c(c3-2)OCO4)CCN1C | 30% (inactive) | 7% (inactive) | -1% (inactive) | 84% (active) | inactive | inactive | inactive | inactive
12 | CC[C@H]1CN2CC[C@H]1C[C@H]2[C@H](O)c1cc(-c2ccc(F)cc2C)nc2ccc(OC)cc12 | 100% (active) | -2% (inactive) | -3% (inactive) | 99% (active) | inactive | inactive | inactive | inactive
13 | Cc1ccc(CC(C)NCC(O)c2cccc(C#N)c2)cc1 (centres undefined) | 86% (active) | 2% (inactive) | -2% (inactive) | 94% (active) | inactive | inactive | inactive | inactive
14 | FC(F)(F)c1ccc(NC(=S)NC2CCC(CN3CCC(c4c[nH]c5ccccc45)CC3)CC2)cc1 (centres undefined) | 99% (active) and 100% (active) | 65% (active) and 92% (active) | 2% (inactive) and -1% (inactive) | 100% (active) and 101% (active) | inactive | inactive | inactive | inactive
15 | S=C(Nc1ccccc1Cl)NC1CCC(CN2CCC(c3c[nH]c4ccccc34)CC2)CC1 (centres undefined) | 12% (inactive) | 31% (inactive) | 8% (inactive) | 90% (active) | inactive | inactive | inactive | inactive
16 | O=C(C=Cc1ccc(F)c(Br)c1)N1CCC(CN2CCC(c3c[nH]c4ccccc34)CC2)CC1 | 9% (inactive) | 39% (inactive) | -3% (inactive) | 100% (active) | inactive | inactive | inactive | inactive
17 | CC(Cc1ccc(OCCCCOc2ccccc2)cc1)NCCc1ccccc1Cl (centres undefined) | 58% (active) | 100% (active) | 1% (inactive) | 97% (active) | inactive | inactive | inactive | inactive
18 | COc1ccc(C=CC(=O)NC2CCC(CN3CCC(c4c[nH]c5ccccc45)CC3)CC2)cc1OC (centres undefined) | 85% (active) and 72% (active) | 15% (inactive) and 14% (inactive) | 1% (inactive) and -1% (inactive) | 100% (active) and 101% (active) | inactive | inactive | inactive | inactive
19 | Cc1[nH]c2ccc(O)cc2c1C1CCN(CC2CCC(NC(=O)/C=C/c3ccc(Cl)c(Cl)c3)CC2)CC1 (centres undefined) | 95% (active) | 19% (inactive) | 3% (inactive) | 102% (active) | inactive | inactive | inactive | inactive

Row | SMILES | growth inhibition [1] | inhibition [2] | inhibition [3] | growth inhibition [4] | outcome [5] | outcome [6] | outcome [7] | outcome [8]
20 | O=C(/C=C/c1ccc(Cl)c(Cl)c1)NCCCCCN1[C@@H]2CC[C@H]1CC(c1c[nH]c3ccc(O)cc13)C2 (some centres undefined) | -1% (inactive) and 20% (inactive) | 26% (inactive) and 9% (inactive) | 2% (inactive) and -6% (inactive) | 100% (active) and 91% (active) | inactive | inactive | inactive | inactive
21 | CC[C@H]1CN2CCc3cc(OC)c(OC)cc3[C@@H]2C[C@@H]1C[C@H]1NCCc2c1cc(OC)c(OC)c2Br | 97% (active) | 45% (inactive) | -1% (inactive) | 99% (active) | inactive | inactive | inactive | inactive
22 | CC(=O)Nc1ccc(CN2CCC(N(C)c3cc(NC(=O)c4cccc(F)c4)ccn3)CC2)cc1 | -1% (inactive) | 4% (inactive) | 2% (inactive) | 85% (active) | inactive | inactive | inactive | inactive
23 | COc1nc(N)ncc1C(=O)NC1CN2CCC1CC2 (centres undefined) | 0% (inactive) | 26% (inactive) | -1% (inactive) | 92% (active) | inactive | inactive | inactive | inactive
24 | CCC(C)CN1CCC(N(C)c2cc(NC(=O)c3cccc(C)c3)ccn2)CC1 (centres undefined) | 14% (inactive) | 1% (inactive) | 1% (inactive) | 93% (active) | inactive | inactive | inactive | inactive
25 | N#Cc1c(Cl)cccc1Oc1ccc(S(=O)(=O)N2CCC(CN3CCC(c4c[nH]c5ccccc45)CC3)CC2)cc1 | 67% (active) | 36% (inactive) | 4% (inactive) | 100% (active) | inactive | inactive | inactive | inactive
26 | CCOC(C(=O)OCCN(C(C)C)C(C)C)(c1ccccc1)c1ccccc1 | 4% (inactive) | 4% (inactive) | -2% (inactive) | 97% (active) | inactive | inactive | inactive | inactive
27 | OC(CNC12CC3CC(CC(C3)C1)C2)c1cccc(C(F)(F)F)c1 (centres undefined) | 98% (active) | 16% (inactive) | -3% (inactive) | 97% (active) | inactive | inactive | inactive | inactive
28 | CN(c1cc(NC(=O)c2ccccc2)ccn1)C1CCN(Cc2cccc(F)c2)CC1 | 94% (active) | -6% (inactive) | -3% (inactive) | 92% (active) | inactive | inactive | inactive | inactive
29 | O=C(/C=C/c1ccc(Cl)c(Cl)c1)N1CCC(CN2CCC(c3c(Br)[nH]c4ccccc34)CC2)CC1 | 99% (active) | 41% (inactive) | -4% (inactive) | 100% (active) | inactive | inactive | inactive | inactive
30 | CC(Cc1ccc(SC(C)(C)C)cc1)NCC(O)c1cccc(Cl)c1 (centres undefined) | 99% (active) | 14% (inactive) | -7% (inactive) | 99% (active) | inactive | inactive | inactive | inactive
31 | Cn1c(C2C[C@H]3CC[C@H](C2)N3CC2CCC(NC(=O)/C=C/c3ccc(Cl)c(Cl)c3)CC2)nc2ccccc21 (some centres undefined) | 51% (active) | 50% (active) | 4% (inactive) | 100% (active) | inactive | inactive | inactive | inactive
32 | Cc1csc(NC2=NCCN2)n1 | 1% (inactive) | 10% (inactive) | 0% (inactive) | 99% (active) | inactive | inactive | inactive | inactive
33 | CCC(C)CN1CCC(N(C)c2cc(NC(=O)c3ccc(F)cc3)ccn2)CC1 (centres undefined) | 32% (inactive) | 4% (inactive) | -5% (inactive) | 93% (active) | inactive | inactive | inactive | inactive
34 | OC(CNC1CCCCC1)c1ccc(Cl)c(Cl)c1 (centres undefined) | 96% (active) | 17% (inactive) | -1% (inactive) | 99% (active) | inactive | inactive | inactive | inactive
35 | CCCN(CCC)CCOC(=O)C(OCC)(c1ccccc1)c1ccccc1 | 0% (inactive) | -2% (inactive) | 0% (inactive) | 97% (active) | inactive | inactive | inactive | inactive
36 | O=C(/C=C/c1ccc(C(F)(F)F)cc1)NC1CCC(CN2CCC(c3c[nH]c4ccccc34)CC2)CC1 (centres undefined) | 97% (active) and 100% (active) | 42% (inactive) and 73% (active) | -2% (inactive) and -3% (inactive) | 98% (active) and 101% (active) | inactive | inactive | inactive | inactive
37 | O=C(/C=C/c1cccc(Cl)c1)NC1CCC(CN2CCC(c3c[nH]c4ccccc34)CC2)CC1 (centres undefined) | 55% (active) and 82% (active) | 35% (inactive) and 42% (inactive) | 0% (inactive) | 100% (active) and 101% (active) | inactive | inactive | inactive | inactive
38 | O=P(O)(O)Oc1c(Br)cc(Br)cc1-c1cc(Br)cc(Br)c1O | -2% (inactive) | 10% (inactive) | -4% (inactive) | 97% (active) | inactive | inactive | inactive | inactive
